Compound activity (PubChem)
A selection: hits, their analogues and other compounds. The true share with any hit is near 14%.
HCV inhibitor: qHTS Assay for Inhibitors of Hepatitis C Virus (HCV); Huh7.5.1 HCVcc-Cre infection, luciferase reporter, 44 h; Potency, µM (titrated, usually from 41.8 µM), usual class: inhibitors; actives 3.4% (n = 340,000)
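Infectious HCV cell culture screen: compound-treated cells (1,000/well, pre-plated 4 h) are infected with HCVcc-Cre at roughly 0.5 moi and grown 44 h. Infection is quantified by luciferase signal after 15 min substrate incubation at room temperature.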
HCMV inh: qHTS Assay for inhibitors of the human cytomegalovirus (HCMV); HFF cells, HCMV-luciferase reporter, 72 h; hits give low values; activity change, negative = inhibition, % at 57.5 µM; actives 4.5% (n = 410,000); in the data active = activity change below about -60%; inconclusive = no clear call, values can overlap the other calls; inactive = above about -39%
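Two-dose cell screen: HFF monolayers treated with compounds and infected with luciferase-expressing HCMV at 1 PFU/cell, 72 h at 37C, then lysed for luciferase measurement.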
Pf growth 96h: Primary qHTS for delayed death inhibitors of the malarial parasite plastid, 96 hour incubation | P. falciparum luciferase reporter growth, 96 h | Potency, µM (highest dose often 28.7 µM), usual class: inhibitors | actives 6.9% (n = 320,000)
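Infected RBCs, 2% Hct / 0.05% parasitemia final; luciferase-reporter P. falciparum; cpd 96 h, 37 C, 5% CO2; luciferase detection reagent; luminescence.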
MARV entry inh: qHTS for inhibitors of binding or entry into cells for Marburg Virus; Marburg virus pseudotyped entry inhibition, cell reporter; Potency, µM (titrated, usually from 37.8 µM), usual class: inhibitors; actives 1.8% (n = 300,000); AID 540276, 2011; calls by dose curve; tested in HEK293 cells
Pf growth 48h: Primary qHTS for delayed death inhibitors of the malarial parasite plastid, 48 hour incubation; P. falciparum luciferase growth in erythrocytes, 48 h; Potency, µM (highest dose often 28.7 µM), most hits filed as inhibitors; actives 5.9% (n = 310,000)
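A one-generation exposure of luciferase-tagged malaria parasites in RPMI 1640/Albumax erythrocyte culture, 37 C and 5% CO2. Inhibition is inferred from decreased luminescence after adding detection reagent.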
LASV entry inh: qHTS for Inhibitors of binding or entry into cells for Lassa Virus | actives 1.2% (n = 300,000) | Potency, µM (top dose mostly 37.9 µM), usual class: inhibitors | Lassa virus pseudotype entry inhibition, cell reporter | AID 540256, 2011; calls by dose curve; tested in HEK293 cells; note: nearly all actives have a fitted effect of over 50% in size
Numbers stand for hits; [ ] = dose if it differs, or a comment. Unless noted, calls come from the whole dose curve; as a rule, active = well fitted inhibition curve with a large enough effect; inconclusive = small, poorly fitted or top-dose-only effect, or another doubt; inactive = no such curve, though single readings can be large or run the other way.

What do the screens show for `Cc1ccc(NC(=O)c2ccc3snnc3c2)cc1Cl`?
HCMV inh: inactive; MARV entry inh: inconclusive; LASV entry inh: inactive

Results for O=C(CNC(=O)c1ccccc1)OCc1ccc([N+](=O)[O-])cc1 ?
HCV inhibitor: inactive; HCMV inh: inactive; Pf growth 96h: inactive; MARV entry inh: inactive; Pf growth 48h: inactive; LASV entry inh: inactive

How did CC(C)C(CCNCc1ccccn1)c1ccc(Cl)cc1 (stereo unspecified) do in these assays?
HCV inhibitor: inconclusive; HCMV inh: inconclusive; Pf growth 96h: inconclusive; MARV entry inh: inconclusive; Pf growth 48h: inconclusive; LASV entry inh: inactive

How did COc1ccc2c(c1)C(C)=CC(C)(C)N2C(=O)CN1C(=O)CCC1=O do in these assays?
HCV inhibitor: inactive; HCMV inh: inactive; Pf growth 96h: inconclusive; MARV entry inh: inactive; Pf growth 48h: inactive; LASV entry inh: inactive

How did CN=C(Nc1ccc(Br)cc1)SC1CC(=O)N(c2ccc(OC)cc2)C1=O (stereo unspecified) do in these assays?
HCV inhibitor: inactive; HCMV inh: inactive; Pf growth 96h: inactive; MARV entry inh: inactive; Pf growth 48h: inconclusive; LASV entry inh: inactive

What do the screens show for `O=C(Nc1ccc(C(F)(F)F)cc1)N1CCN(c2ccnc3cc(Cl)ccc23)CC1`?
HCV inhibitor: 8.9µM; HCMV inh: -72; Pf growth 96h: inconclusive; MARV entry inh: inconclusive; Pf growth 48h: 1.5µM; LASV entry inh: inconclusive

Results for Cc1ccc(NC(=S)N/N=C/c2ccc([N+](=O)[O-])s2)cc1 ?
HCV inhibitor: inconclusive; HCMV inh: -74; Pf growth 96h: inactive; MARV entry inh: inconclusive; Pf growth 48h: 9.3µM; LASV entry inh: 18µM

How did CCOc1ccc(NC(c2ccc(Cl)cc2)c2nnc(-c3cccc(F)c3)o2)cc1 (stereo unspecified) do in these assays?
HCMV inh: inactive; MARV entry inh: inconclusive; LASV entry inh: inactive

Results for CN1CCN(c2nc(C#N)cc(-c3ccccc3)n2)CC1 ?
HCV inhibitor: 10µM; HCMV inh: inactive; Pf growth 96h: inactive; MARV entry inh: inactive; Pf growth 48h: inconclusive; LASV entry inh: inactive

How did CC(C)(C)n1nc(C2CC2)c(Br)c1NC(=O)c1ccc(Cl)cc1 do in these assays?
HCMV inh: inactive

Results for CCO/C=N/Nc1nc(C(F)(F)F)nc2c1cnn2Cc1ccccc1 ?
HCV inhibitor: inconclusive; HCMV inh: inactive; Pf growth 96h: inconclusive; Pf growth 48h: inconclusive

What do the screens show for `O=C(CCN1CCCCO1)N1CCCC(Nc2ccc(F)cc2)C1` (stereo unspecified)?
HCMV inh: inactive; Pf growth 96h: 12µM; MARV entry inh: inactive; Pf growth 48h: inactive; LASV entry inh: inactive

Results for CCOc1cccc(C(=O)Nc2cccc(-c3nnc(-c4ccc(C)cc4)o3)c2)c1 ?
HCV inhibitor: inconclusive; HCMV inh: -70; MARV entry inh: inconclusive; Pf growth 48h: inconclusive; LASV entry inh: inactive

Results for CCN(CCCNC(=O)c1cc2c(=O)n(C)c3ccccc3c2s1)Cc1ccccc1 ?
HCMV inh: inactive; MARV entry inh: inconclusive; LASV entry inh: inactive

How did Cc1cc(N2CCN(Cc3cn(C)nc3-c3cccc(Cl)c3)CC2)cc(C)n1 do in these assays?
HCV inhibitor: 7.1µM; HCMV inh: inconclusive; Pf growth 96h: inconclusive; MARV entry inh: inconclusive; Pf growth 48h: inconclusive; LASV entry inh: inconclusive

Results for S=C(NCc1ccccc1)Nc1cccc2ccccc12 ?
HCV inhibitor: 10µM; HCMV inh: inconclusive; Pf growth 96h: inconclusive; MARV entry inh: inactive; Pf growth 48h: inconclusive; LASV entry inh: inconclusive

How did CC1Sc2ccc(S(=O)(=O)N3CCC(C(=O)Nc4ccc(Cl)cc4)CC3)cc2NC1=O (stereo unspecified) do in these assays?
HCV inhibitor: inconclusive; HCMV inh: -71; Pf growth 96h: 13µM; Pf growth 48h: inconclusive

What do the screens show for `CCN(CC)CCN1C(=O)C(=O)/C(=C(/O)c2c(C)[nH]c(C(=O)OC)c2C)[C@@H]1c1cccc(OC)c1`?
MARV entry inh: inactive

What do the screens show for `CCc1cccc(NC(=O)Cn2c(=O)n(CCC(=O)NCc3ccccc3Cl)c(=O)c3sccc32)c1`?
HCMV inh: inactive; MARV entry inh: inactive; LASV entry inh: inactive

Results for COc1cc(NC(=O)c2ccc(-c3nc(COc4ccccc4)c(C)o3)cc2)cc(OC)c1 ?
HCMV inh: -78; LASV entry inh: inconclusive

Results for C[C@H](CO)N1C[C@H](C)[C@@H](CN(C)C(=O)Nc2ccc3c(c2)OCO3)Oc2c(NC(=O)Cc3ccccc3)cccc2C1=O ?
HCV inhibitor: inconclusive; HCMV inh: inactive

How did CCCN(CCC)C(=O)c1cc2c(=O)[nH]c3ccc(C)cc3c2s1 do in these assays?
HCV inhibitor: 11µM; HCMV inh: inactive; Pf growth 96h: inactive; MARV entry inh: inactive; Pf growth 48h: inconclusive; LASV entry inh: inconclusive

How did COC(=O)c1c(NC(=O)COc2ccc(Cl)cc2C)sc2c1CCCCC2 do in these assays?
HCMV inh: inactive; LASV entry inh: inactive

How did CC(=O)Nc1ccc(S(=O)(=O)N2Cc3cnnn3-c3ccccc3C2C#N)cc1 (stereo unspecified) do in these assays?
HCV inhibitor: 0.32µM; HCMV inh: inactive

How did CCOC(=O)c1cc(-c2ccc(OC)c(S(=O)(=O)NC3CCCCC3)c2)on1 do in these assays?
HCMV inh: -69; LASV entry inh: inactive

What do the screens show for `Cc1ccc(C(=O)NCCN2C3=NC[C@H](C(C)C)N3C[C@H]2Cc2ccc(O)cc2)cc1Br`?
HCV inhibitor: inconclusive; HCMV inh: inactive; Pf growth 96h: 2.6µM; Pf growth 48h: 4.7µM

How did COc1ccc(S(=O)(=O)NCc2ccccn2)cc1C do in these assays?
HCMV inh: inactive

What do the screens show for `O=C(NCC1CC1)[C@@H]1C[C@H]1[C@@H](NP(=O)(c1ccccc1)c1ccccc1)c1ccccc1`?
HCV inhibitor: inactive; HCMV inh: inactive; Pf growth 96h: inconclusive; MARV entry inh: inactive; Pf growth 48h: inactive; LASV entry inh: inconclusive

How did CCOC(=O)c1cc2c(=O)n3ccccc3nc2n(CCCOC)c1=NC(C)=O do in these assays?
HCV inhibitor: inconclusive; HCMV inh: inactive; Pf growth 96h: 10µM; MARV entry inh: inactive; Pf growth 48h: inactive; LASV entry inh: inactive
